The labels stand for the following.
T1: UNK ZnF1-3 (human, UniProt Q9C0B0 31-174)
T1 sequence: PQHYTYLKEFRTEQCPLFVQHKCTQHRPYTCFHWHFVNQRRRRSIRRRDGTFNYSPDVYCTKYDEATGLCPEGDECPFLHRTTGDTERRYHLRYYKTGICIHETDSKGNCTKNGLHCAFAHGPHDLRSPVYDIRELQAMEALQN

B1: chr15:91426070:91426071:+_ENSG00000140564_ENST00000268171|hu_mus|FALSE|FALSE (ssRNA)
RNA: GGGAGUUCUACAGUCCGACGAUCGGCAGCCAUGGGAAGGGCAGGGUGGGUGUGGGCAUGAGAAGGUCAAGGGUCCAGCUGCUACCCCCAUUAAAAAUACAAAAAAAAAAAAAAAAAAGAAUCAGCAUCUAAAGUGAAUAAUCACAACAGAGGAUUGAGCAUCA
B2: chr4:95690885:95690886:+_ENSMUSG00000028572_ENSMUST00000156910|mus_mus|mus_mus_mus_hu_False|78_88 (ssRNA)
RNA: GGGAGUUCUACAGUCCGACGAUCUUUAGAAAAUGUUAAAUACCAUGAGCAUGCUAAGUAAUUUUAAUAUUUUAUUUUACCAGAAGUCACAGGCAAGCAGACACUACAAGAAUAUAUGAAAAUGAAACUCAACAAUAUAACUGUCAACAGAGGAUUGAGCAUCA
B3: chr5:32794366:32794367:+_ENSMUSG00000014956_ENSMUST00000015100|mus_mus|FALSE|FALSE (ssRNA)
RNA: GGGAGUUCUACAGUCCGACGAUCAGAAGAGAGCCAGCUAUCCAAGGCUUGUCAAAAAGGAUUCUCAUGUUCUGUGAAUCUAAAAACAAACAAACAACAAAAACCCCAAAAAACAAAACCAAUGCAGGUGAGGGUAAUACCAGACAACAGAGGAUUGAGCAUCA
B4: chr14:89307221:89307222:+_ENSG00000165533_ENST00000346301|hu_mus|hu_hu_hu_mus_False|18_78 (ssRNA)
RNA: GGGAGUUCUACAGUCCGACGAUCUCCUGUUUGGUUAGUGCCAGGGAGCUUCAAAGACGUUCCAGGGCGUGGGACCUGAGCAAUAGCAUUUUCAUCCAGGAUCAUUUCAGCAAUUCCUUCCUGAUCUACAUCAAUUUCAUCUAUCAACAGAGGAUUGAGCAUCA
B5: chr7:7679991:7679992:-_ENSG00000106399_ENST00000396682|hu_hu|hu_hu_hu_mus_False|68_88 (ssRNA)
RNA: GGGAGUUCUACAGUCCGACGAUCUGGGAUGAAUCUUUUCCAGCUUCCCUACGAAGCACACGGGCCGGUCGAUGAAUUGUGGUAACAUGCUGGCGUUGACGCGCGCUUUGGGGAGCUGCAUUAUGUCCUCCAUGAUUCUGCCGCCAACAGAGGAUUGAGCAUCA
B6: 96788939_96789059_3507_CDS_ENSG00000066739_ENST00000359933|human|control|control (ssRNA)
RNA: GGGAGUUCUACAGUCCGACGAUCACAAACAUCUUUCAAGGAAUGAGCACCUCCUUCCUCUUCCUCCUGGUAGUGACCAUCAUUCUCCUCUUCUUCUUCAGCUGCAAUUCUCUCCAAAAUGGAAUGCAUGGCUGGUGGAUUUAUCAACAGAGGAUUGAGCAUCA
B7: chr9:74900086:74900087:+_ENSMUSG00000007656_ENSMUST00000169492|mus_mus|motif|central (ssRNA)
RNA: GGGAGUUCUACAGUCCGACGAUCUUGUCCCAAGUGAGGAUACCUUGCCUUUAACUUUGCUUCUUCAGCUUUCUCUGGACGGGUUACUUUAUCUUCCAUUUCCUUUUGCUCCUCCGCAGACGCUGCCUCGGGGACUUCCGCGGACAACAGAGGAUUGAGCAUCA
B8: chr3:139236485:139236486:-_ENSG00000114115_ENST00000232219|hu_mus|FALSE|FALSE (ssRNA)
RNA: GGGAGUUCUACAGUCCGACGAUCCUGAAGACCAAGGUUAUCUCCUCGGGCUGUUCGGGCUGCUCAGUGUACUUUCUUAAACACUUGCUUGCAGAUCACACCCUCAGCUCUCAUUUCCAGGUGAAGUUCAUCACCCUCGAUCCACAACAGAGGAUUGAGCAUCA
B9: 133975656_133975776_5164_3pUTR_ENSG00000205060_ENST00000378509|human|control|control (ssRNA)
RNA: GGGAGUUCUACAGUCCGACGAUCCAUUUCUCUGUCCGUUUAGGUCAAUGCCAACUGGUCCACCAGUGAACAUGUCCACCGGCCCUGAGCUAACUCAUUGGUUUAUUAUUCCUGACCUAAGGUGUUUUACUUCCCCUCUCCAUACAACAGAGGAUUGAGCAUCA
B10: chr1:39494447:39494448:+_ENSG00000168653_ENST00000372967|hu_mus|hu_hu_hu_mus_False|18_98 (ssRNA)
RNA: GGGAGUUCUACAGUCCGACGAUCGCACCGAGCGGCGAUCUUGUAGGGCUGUUCUGCGCUUAGGAACAUAAAGUGCCGGUCCAGGCUGAUGCCCAGCUUUUUCUGUAUGUCAAGGAAAGGCAUGGCCCUGCAGUGCCCUUGUCACAACAGAGGAUUGAGCAUCA
B11: chr20:43533646:43533647:+_ENSG00000166913_ENST00000353703|hu_hu|motif|central (ssRNA)
RNA: GGGAGUUCUACAGUCCGACGAUCGAAAUUUAGUGCCAGACCAAGACGAAUUGGGUGUGUAGGCUGCAUUUCUUUCUUACGGAUUUCAAAUGCUUCCUGGUAAGCCUGCUGGGAGUUCGACACAGUGGUUUGUUUGUUGUCUCCCAACAGAGGAUUGAGCAUCA
B12: chr11:77340908:77340909:-_ENSG00000074201_ENST00000525064|hu_hu|hu_hu_hu_mus_True|8_8 (ssRNA)
RNA: GGGAGUUCUACAGUCCGACGAUCGUUUGGAUCCCUGGACACCGCAUGUAAACUAAUGGUGGGGUAUUCCAGUGAGAAUCCUAAUCCCGAACCAUCUAACCAGGACAGGCGGCUCUCCGCGAUGUAAAGGGUACCAGUGCCGAGCAACAGAGGAUUGAGCAUCA
B13: 135097835_135097955_579_3pUTR_ENSMUSG00000040731_ENSMUST00000036125|mouse|control|control (ssRNA)
RNA: GGGAGUUCUACAGUCCGACGAUCAAGUCCAUGUUGGAGCCACGCAGAGGAGGGCCAUCUCGAAAGCGACUCCCCAUUGGAGGGCCUGCUCGCCGGUCCCCAGGGCGACUGCCCCCCCUACCCCCUAAGAAGUCAUCCCUGUAGCAACAGAGGAUUGAGCAUCA
B14: chr12:493273:493274:-_ENSG00000073614_ENST00000399788|hu_mus|hu_hu_hu_mus_False|48_58 (ssRNA)
RNA: GGGAGUUCUACAGUCCGACGAUCUUUUCUCUCCACCACAGGGAUCUUCAAUGUAGAUCCUUGAAGUUCCCAAAAUUUUGCUAGUUGAUCCAAGAAAUCCAAUCUUACUCUAGUCAUUGCCUCAAGUUCAUUCAGGCGCUGGACCAACAGAGGAUUGAGCAUCA
B15: 36138064_36138184_3590_3pUTR_ENSG00000100320_ENST00000405409|human|control|control (ssRNA)
RNA: GGGAGUUCUACAGUCCGACGAUCAAAGCAAAAGCAAAAUCCUCCCUGCCCCCAUUCCCUAGAACUGUGAAAGCCCGCAUCCCAUUCCCCGCUCCUCUAACUAAAAUAUUUAUAUACAUACAACAAAAAUUGUCUUAACAGCAACAACAGAGGAUUGAGCAUCA
B16: 104554200_104554320_324_3pUTR_ENSMUSG00000032621_ENSMUST00000074616|mouse|control|control (ssRNA)
RNA: GGGAGUUCUACAGUCCGACGAUCAUCAGAUCCAUACAAAGAAACAAAUAAGAAGAACAUAAGGCUUUCCUUUUAUCCUGCUCUAUUAGGAAAAAUAAAAGUGAGCAAAACUUCAAAGACUAACAAUCUCAUUAAUGGAACAUUCAACAGAGGAUUGAGCAUCA
B17: chr18:9954606:9954607:+_ENSG00000101558_ENST00000400000|hu_hu|FALSE|FALSE (ssRNA)
RNA: GGGAGUUCUACAGUCCGACGAUCACCAUUUCCCCAAGGAAUACCUCUUGGCAUUUCCUGAAUGAGUGGGAUUAGCAAUCUAAAUAAAUCAUAUUUCAAGAGGUAACAGCAACAGAUAAAAUUUAAAGGGAUUAUUAAAAUAACCAACAGAGGAUUGAGCAUCA
B18: chr2:73656703:73656704:-_ENSMUSG00000027104_ENSMUST00000100009|mus_hu|FALSE|FALSE (ssRNA)
RNA: GGGAGUUCUACAGUCCGACGAUCAAGAAAUGGAAGUGGGAAGAAAGAUUCAGUAACACCCCCAUUUAUUAAAACACCAGCAAAUUAAAAGUGAAAUAAAUCACAAUGAAUUAUAAUACAAUUUACACAUUGAGCACAGAAAAACAACAGAGGAUUGAGCAUCA
B19: chr19:16212804:16212805:+_ENSG00000167460_ENST00000300933|hu_mus|hu_hu_hu_mus_False|48_58 (ssRNA)
RNA: GGGAGUUCUACAGUCCGACGAUCAACAAUUCUGGAGUGAAGGAAAGAUGUAACAUGGAACAGCAUUAAAGCUCAGUAUUACUAUAUGUGGGUAAUUAUGAUCACCCCAGCAUUCUCGCUUGGAAUGCUUAAAGACAAUCUGUUCAACAGAGGAUUGAGCAUCA
B20: chr19:16212804:16212805:+_ENSG00000167460_ENST00000300933|hu_mus|hu_hu_hu_mus_False|8_78 (ssRNA)
RNA: GGGAGUUCUACAGUCCGACGAUCAACAAUUCUGGAGUGAAGGAAAGAUGUAACAUGCAAUUAAUUAAAAGCUCAGUCAGAAGGCACAUGGGCAACAAUGAUCACCCCAGCAUUCUCGCUUGGAAUGUGCUUGAGAAAUCUGUUCAACAGAGGAUUGAGCAUCA
B21: chr18:9954606:9954607:+_ENSG00000101558_ENST00000400000|hu_mus|FALSE|FALSE (ssRNA)
RNA: B17 RNA with A24C, C26A, A27U, U30C, A36C, G37A, U41A, G129A
B22: 54572216_54573035_2393_CDS_ENSG00000067248_ENST00000251636|human|control|control (ssRNA)
RNA: GGGAGUUCUACAGUCCGACGAUCAUCUUCAAGAUGAAAAACCUCAACAGGAUAACUUCUUCCUGAAAUUCUGAGAAUGGGGCAGUGUGUGAAAUAUGUAGAAAAUUUUUCGCUGUCCACAGUGGCACUCAUUAGAAUCAAGUGCAACAGAGGAUUGAGCAUCA
B23: chr3:57569730:57569731:-_ENSG00000168374_ENST00000303436|hu_mus|FALSE|FALSE (ssRNA)
RNA: GGGAGUUCUACAGUCCGACGAUCAUAUUCUACUGUUUCCACAUUAAAACCAAUGGUAGGAAUGGUGGUGACUAUUUCCCCUAAUUUCAGUUUAUACAGAAUUGUCGUCUUGCCAGCAGCAUCCAAUCCAACCAUCAAAAUGCGCAACAGAGGAUUGAGCAUCA
B24: chr3:75345182:75345183:-_ENSMUSG00000027835_ENSMUST00000161137|mus_hu|FALSE|FALSE (ssRNA)
RNA: GGGAGUUCUACAGUCCGACGAUCAUGUGGUCUCAGCUUCAUUCUUCAUCUCUUCCAUUGUCAUCCUCAUUCAAAAGCCAACUACAGUUGAAAAAGCAGUGCUAAAAUGCAGAGGAAUCUUCAUUCACUGCAAUAUUUCUUCUCCAACAGAGGAUUGAGCAUCA
B25: chr9:42776432:42776433:-_ENSMUSG00000059495_ENSMUST00000165665|mus_hu|FALSE|FALSE (ssRNA)
RNA: GGGAGUUCUACAGUCCGACGAUCUAACAAAUUUAUAGUCAAGAAAAUAAAAUUUGCUUUCCUCUCCCACCCAAAUCCCAACCCUCAAUAGAAAAGACGACAAUGGAAGAAAACACACCCAUUUUCAAGUGCCUGCUAUUUAGUCAACAGAGGAUUGAGCAUCA

Where a chain is given by its changes, count along the chain named. The full ranking holds about 24,000 sequences; the median of “enrichment r” is about 0.99, and the highest 2% start at about 3.7. The full list was thinned out, with the highest values kept by preference.

This test addresses T1, UNK ZnF1-3. As to the kind of experiment: nsRBNS (natural sequence RNA bind-n-seq); RBNS binding buffer (assumed for nsRBNS): 25 mM Tris pH 7.5, 150 mM KCl, 3 mM MgCl2, 0.01% Triton X-100, 500 ug/ml BSA, 20 U/ml SUPERase-In, 4 C; UNK is unkempt and MSI1 is Musashi-1; names of the RNAs are library labels; protein concentration not given here; high values mean tight binding.
B1 gave a binding signal of 19.6 enrichment R.
The result for B2 reads 3.29 enrichment R.
For the molecule B3, the binding signal was found to be 1.31 enrichment R.
With B4, the binding signal worked out at 0.843 enrichment R.
The molecule B5 showed a binding signal of 0.498 enrichment R.
The result for B6 reads 1 enrichment R.
B7: the binding signal amounted to 0.353 enrichment R.
B8 came in with a binding signal of 0.756 enrichment R.
Take B9: the binding signal came to 0.604 enrichment R.
For B10, the binding signal came to 0.479 enrichment R.
Turning to B11, the binding signal worked out at 0.731 enrichment R.
In the case of B12, the binding signal was 1.2 enrichment R.
In turn, B13 registered a binding signal of 0.982 enrichment R.
In the case of B14, the binding signal is 0.927 enrichment R.
B15 returned a binding signal of 3.79 enrichment R.
Turning to B16, the binding signal amounted to 0.765 enrichment R.
B17 showed a binding signal of 3.36 enrichment R.
The molecule B18 yielded a binding signal of 4.55 enrichment R.
In turn, B19 yielded a binding signal of 0.913 enrichment R.
Molecule B20 had a binding signal of 1.42 enrichment R.
The molecule B21 gave a binding signal of 4.49 enrichment R.
Consider B22, for which the binding signal worked out at 1.16 enrichment R.
In turn, B23 gave a binding signal of 0.905 enrichment R.
Regarding B24, the binding signal is 1.23 enrichment R.
In the case of B25 it was 4.14 enrichment R.

For the origin of these results see publication PMC12136788.
